# Results reported in PubChem BioAssay (NCATS).
# Records with an inconclusive call do not appear. The source made the active and inactive calls. Calls come from the whole dose curve; as a rule, active = well fitted curve in the direction sought with a large enough effect; inconclusive = small, poorly fitted or top-dose-only effect, or another doubt; inactive = no such curve, though single readings can be large; an effect the other way counts as inactive or inconclusive.
# Legend:
# [1] = qHTS of pediatric cancer cell lines to identify multiple opportunities for drug repurposing: Primary screen for Rh41 cells (AID 1347108); note: nearly all actives have a fitted effect of over 70% in size
# Procedure, shortened: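 ATP-based luminescence (CellTiter-Glo) quantifies viability after a 48-hour exposure. Compounds are dosed across 8 or 11 final concentrations; DMSO and 2.3 µM bortezomib serve as controls.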
# [2] = qHTS of pediatric cancer cell lines to identify multiple opportunities for drug repurposing: Confirmatory screen for A673 cells (AID 1347110); note: nearly all actives have a fitted effect of over 65% in size
# Procedure, shortened: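 Cells plated at 500-1,000/well were treated five hours later with multi-point dilutions up to 46 µM final. After two days, CellTiter-Glo was added and luminescence read.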
# [3] = qHTS of pediatric cancer cell lines to identify multiple opportunities for drug repurposing: Confirmatory screen for SK-N-MC cells (AID 1347111);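 note: cells exposed to compound for 48 h before the readout; nearly all actives have a fitted effect of over 70% in size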
# Procedure, shortened: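 SK-N-MC cells at 500-1,000 cells/well in growth media were pre-incubated 5 h, then exposed to compounds at 11-point dilutions for 48 h at 37 degrees C, 5% CO2. Viability was read as CellTiter-Glo luminescence.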
# [4] = qHTS of pediatric cancer cell lines to identify multiple opportunities for drug repurposing: Confirmatory screen for BT-12 cells (AID 1347112); note: nearly all actives have a fitted effect of over 55% in size
# Procedure, shortened: (§1)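 Viability after 48 h compound treatment at 37C, 500-1,000 cells/well, read as ATP luminescence with CellTiter-Glo. Primary screens used 11-point (MIPE, 0.78 nM-46 µM) or 8-point (NPC, 0.59 nM-46 µM) final concentrations; follow-up screens used 11-point dilutions.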
# [5] = qHTS of pediatric cancer cell lines to identify multiple opportunities for drug repurposing: Confirmatory screen for DAOY cells (AID 1347114); note: nearly all actives have a fitted effect of over 65% in size
# Procedure, shortened: (§2)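 Viability measured as metabolically active cells via CellTiter-Glo luminescence following 48 hours of compound exposure, 11-point dilutions in confirmatory testing. 500-1,000 cells/well plated 5 hours before dosing; controls were DMSO and 2.3 µM bortezomib.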
# [6] = qHTS of pediatric cancer cell lines to identify multiple opportunities for drug repurposing: Confirmatory screen for LAN-5 cells (AID 1347113); note: nearly all actives have a fitted effect of over 65% in size
# Procedure, shortened: as §1
# [7] = qHTS of pediatric cancer cell lines to identify multiple opportunities for drug repurposing: Confirmatory screen for NB-EBc1 cells (AID 1347115); note: nearly all actives have a fitted effect of over 45% in size
# Procedure, shortened: as §1
# [8] = qHTS of pediatric cancer cell lines to identify multiple opportunities for drug repurposing: Confirmatory screen for SJ-GBM2 cells (AID 1347116); note: nearly all actives have a fitted effect of over 60% in size
# Procedure, shortened: as §2
# [9] = qHTS of pediatric cancer cell lines to identify multiple opportunities for drug repurposing: Confirmatory screen for NB1643 cells (AID 1347109); note: nearly all actives have a fitted effect of over 45% in size
# Procedure, shortened: as §1
# Potency is the fitted concentration of half-maximal effect.
SMILES,Potency [1],Potency [2],Potency [3],Potency [4],Potency [5],Potency [6],Potency [7],Potency [8],Potency [9]
Cc1ccc2nc(NC(=O)CSc3nc4c(c(=O)n3-c3ccccc3)SCC4)sc2c1,14.8 µM (active),1.04 µM (active),11.7 µM (active),3.29 µM (active),7.37 µM (active),–,–,–,–
CC(C)(C)NC(=O)[C@H]1CN(Cc2cccnc2)CCN1C[C@@H](O)C[C@@H](Cc1ccccc1)C(=O)N[C@H]1c2ccccc2C[C@H]1O,3.72 µM (active),inactive,–,inactive,–,inactive,–,–,–
NCC(=O)Nc1ccc(-n2nc(C(F)(F)F)cc2-c2ccc3c(ccc4ccccc43)c2)cc1,–,11.7 µM (active),0.329 µM (active),–,–,2.93 µM (active),7.37 µM (active),3.29 µM (active),–
Cc1[nH]c2ccccc2c1CCNCc1ccc(C=CC(=O)NO)cc1,–,0.329 µM (active),0.0827 µM (active),0.737 µM (active),–,0.261 µM (active),0.369 µM (active),inactive,0.117 µM (active)
COc1cccc2nc(-c3cccs3)nc(NN3C(=O)C=C(C)C3=O)c12,–,5.22 µM (active),0.657 µM (active),10.4 µM (active),–,0.657 µM (active),–,7.37 µM (active),0.657 µM (active)
CCN1CCN(Cc2ccc(-c3cc4c(N[C@H](C)c5ccccc5)ncnc4[nH]3)cc2)CC1,–,0.479 µM (active),0.851 µM (active),26.9 µM (active),8.51 µM (active),9.55 µM (active),–,30.2 µM (active),13.5 µM (active)
O=C(C=Cc1cccnc1)NCCCCC1CCN(C(=O)c2ccccc2)CC1,–,inactive,inactive,inactive,–,inactive,inactive,–,inactive
